Screening results deposited in PubChem by National Center for Advancing Translational Sciences (NCATS).
Shown are actives, neighbours in structure and some others; about 3.6% of the full set was active somewhere.
JMJD2E inh = qHTS Assay for Inhibitors of Human Jumonji Domain Containing 2E (JMJD2E); 1.6% of 230,000 active; Potency, µM (doses to about 57.1 µM), without a hit: top-dose activity change, negative = inhibition, most hits filed as inhibitors; JMJD2E catalytic domain, FDH-coupled NADH fluorescence (FDH is formaldehyde dehydrogenase); AID 2147, 2009; active = well fitted inhibition curve with a large enough effect, not every such curve was filed as active; inconclusive = small, poorly fitted or top-dose-only effect, or another doubt; inactive = no such curve, though single readings can be large or run the other way;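 also: 0% = wells with enzyme and -100% = buffer wells without enzyme; nearly all actives have a fitted effect of over 50% in size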
Target sequence (B2RXH2 1-337 limits assumed): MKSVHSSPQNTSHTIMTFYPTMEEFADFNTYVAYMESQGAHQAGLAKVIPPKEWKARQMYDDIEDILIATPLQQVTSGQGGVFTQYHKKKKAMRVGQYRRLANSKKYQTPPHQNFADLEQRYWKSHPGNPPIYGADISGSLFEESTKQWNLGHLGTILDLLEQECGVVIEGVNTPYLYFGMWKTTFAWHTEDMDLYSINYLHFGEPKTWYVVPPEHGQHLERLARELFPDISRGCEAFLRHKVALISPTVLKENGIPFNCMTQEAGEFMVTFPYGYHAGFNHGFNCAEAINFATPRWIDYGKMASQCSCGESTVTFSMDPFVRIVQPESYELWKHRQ
KAT2A inh = qHTS Assay for Inhibitors of GCN5L2. Histone acetyltransferase KAT2A (Homo sapiens), Q92830. GCN5L2 HAT assay, ThioGlo1 CoA-SH fluorescence. Potency, µM (titrated, usually from 58.9 µM), for the others: at the top dose activity change, negative = inhibition, actives largely listed as inhibitors. 0.21% of 390,000 active. AID 504327, 2011; also: % is scaled to controls: 0 for no effect and ±100 for the full control effect
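Preincubate 20nM GCN5L2 with compound 15 min, RT → add 50uM ThioGlo1 + 75uM H3(1-25) + 70uM acetyl-CoA → read fluorescence 0 and 20 min. Primary qHTS; fluorescent artifacts likely.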
NPSR antag = qHTS Assay for Antagonists of the Neuropeptide S Receptor: cAMP Signal Transduction; Q6W5P4; CHO-NPSR cells, cAMP TR-FRET, antagonist mode; Potency, µM (doses to about 38.3 µM), for inactives: top-dose activity change, negative = inhibition, actives largely listed as inhibitors; 1% of 220,000 active; AID 1461, 2008; also: % is scaled to controls: 0 for no effect and ±100 for the full control effect; nearly all actives have a fitted effect of over 50% in size
Target sequence (Q6W5P4 whole entry, looked up): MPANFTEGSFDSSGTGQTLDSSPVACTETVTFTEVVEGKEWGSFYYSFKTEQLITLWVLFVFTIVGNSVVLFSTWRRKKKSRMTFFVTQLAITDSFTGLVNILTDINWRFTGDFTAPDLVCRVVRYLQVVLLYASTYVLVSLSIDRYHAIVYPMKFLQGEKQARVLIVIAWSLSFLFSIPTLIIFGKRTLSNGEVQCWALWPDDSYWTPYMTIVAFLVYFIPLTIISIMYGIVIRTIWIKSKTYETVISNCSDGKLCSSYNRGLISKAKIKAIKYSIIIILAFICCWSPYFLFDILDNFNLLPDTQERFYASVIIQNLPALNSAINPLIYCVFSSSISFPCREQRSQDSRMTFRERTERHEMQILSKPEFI
Sfp inh = qHTS Assay for Inhibitors of Bacillus subtilis Sfp phosphopantetheinyl transferase (PPTase) | 4'-phosphopantetheinyl transferase ffp (Bacillus subtilis), Q9F4F7 | Biochemical Sfp PPTase activity, qHTS | Potency, µM, without a hit: largest response in the series, negative = inhibition, usual class: inhibitors | 3.5% of 310,000 active | AID 1490, 2009;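 also: the enzyme is Sfp with the accession as filed and its product quenches rhodamine fluorescence; 0% = enzyme reaction without inhibitor and -100% = no enzyme wells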
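Fluorescence-quenching assay: 15 nM Sfp-PPTase preincubated 15 min at room temperature with compound, then 5 uM rhodamine-CoA and 12.5 uM BHQ-2-labelled YbbR peptide added. Fluorescence (ex 525/em 598 nm) read at start and after 30 min; difference gives rate.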
IMPase Li inh = qHTS Assay for Identifying the Cell-Membrane Permeable IMPase Inhibitors: Potentiation with Lithium | 0.35% of 210,000 active | Potency, µM (doses to about 59.4 µM), without a hit: at the highest dose activity, negative = IMPase inhibition, hits mostly inhibitors | CHO-M1 cells, IP1 TR-FRET (IP-One), carbachol + lithium;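 also: IP1 builds up when IMPase is blocked and the TR-FRET signal falls; plate controls were basal vehicle for no effect and high inhibitor control for full effect; nearly all actives have a fitted effect of over 50% in size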
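IP1 accumulation measured by competitive TR-FRET in lysed CHO-M1 cells after 30 min compound exposure at 37C, with a small lithium addition to potentiate weak responses. Hill-equation AC50 from ratio and donor-channel data.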
Epigenetic derep = Quantitative High-Throughput Screen for Regulators of Epigenetic Control | 0.2% of 280,000 active | murine LDR cells, GFP reporter derepression, 30 h | Potency, µM (doses to about 53.9 µM), without a hit: top-dose GFP activation, actives largely listed as activators | AID 1865, 2009; also: % of control where 0% means no effect; nearly all actives have a fitted effect of over 60% in size
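Derepression of a silenced CMV-GFP reporter in murine LDR cells is scored by enumerating GFP-positive cells with a laser-scanning microplate cytometer after 30 hours of treatment at 37 C.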
Numbers without * were called inactive; ? = inconclusive; · = not tested or not shown; [ ] = another dose, or the depositor's remark. Unless noted, calls follow the shape of the dose curve; as a rule, active = well fitted curve in the direction sought with a large enough effect; inconclusive = small, poorly fitted or top-dose-only effect, or another doubt; inactive = no such curve, though single readings can be large; an effect the other way counts as inactive or inconclusive. Potency is read from the fitted curve at half-maximal effect.

SMILES	JMJD2E inh	KAT2A inh	NPSR antag	Sfp inh	IMPase Li inh	Epigenetic derep
CC(C)(C)Nc1oc(-c2ccccc2)nc1-c1ccccc1F	3.3%	·	·	-1.6%	13.3%	-1.1%
Cc1ccc(/C=C/C(=O)c2ccccc(=O)c2O)c(C)c1	28.2µM*	-15.4%	-18.0%	?	1.1%	8.7%
Cn1c(=NC(=O)CS(=O)(=O)c2ccccc2)sc2ccccc21	·	-1.6%	·	·	·	·
COc1cccc(/C=N/n2c(-c3cc(C)[nH]n3)n[nH]c2=S)c1O	?	-1.7%	2.0%	2.24µM*	·	-0.2%
O=S(=O)(Cc1noc(-c2ccc(Cl)cc2)n1)Cc1ccco1	-1.8%	-10.5%	1.7%	3.98µM*	·	3.2%
OCCCc1nc2n(n1)C(c1cccs1)C=C(c1ccccc1)N2 (stereo unspecified)	?	-29.1%	-18.8%[46.1 µM]	?	-8.1%[38.3 µM]	?
Cn1cccc1Cc1nnc(SCC(=O)Nc2nccs2)n1C	·	-4.2%	·	22.0%	·	·
CCOC(=O)C1=C(C)NC(SCC(=O)OC)=C(C#N)C1c1ccc(C(=O)OC)cc1 (stereo unspecified)	?	6.7%	?	56.2µM*	26.4%[38.3 µM]	2.4%
CNc1c(NC(=O)c2cc(OC)cc(OC)c2)c(=O)oc2ccccc12	·	-0.6%	·	·	·	-1.0%
O=S(=O)(Nc1ncccn1)c1ccc(NC(=S)NCCc2ccc(Cl)cc2)cc1	-15.1%	-1.0%	-23.9%	12.2%	-2.9%	1.1%
Cc1cccc(C(CC(=O)NCCc2ccccc2)c2ccccc2)c1O (stereo unspecified)	-20.0%	3.0%	-52.6%	79.4µM*	18.1%	-0.4%
COc1ccccc1C(=O)NNc1ncc(C)s1	·	-1.5%	·	39.8µM*	·	·
O=[N+]([O-])c1ccc(N/N=C/c2c[nH]c3ccccc23)cc1	4.1%	-4.1%	-12.3%[46.1 µM]	7.2%	-9.9%[38.3 µM]	14.1µM*
CC(C)(C)OC(=O)NCCCCC1=CC2=CC(=O)C(C)(OC(=O)CCc3ccccc3)C(=O)C2=CO1 (stereo unspecified)	4.2%	·	·	17.5%	14.9%	-0.3%
Fc1ccc(F)c(C2=NNC(=Nc3ccccc3F)SC2)c1	4.1%	-5.2%	-13.5%	-21.3%	-2.9%	2.7%
Cc1nn(C)c(C)c1N1C(=O)c2cccc3c(N)ccc(c23)C1=O	-6.9%	-12.6%	-16.7%	-0.9%	-0.8%	-4.3%
CCOc1ccc(NC(=O)C(C)Sc2nnc(C)n2C)cc1 (stereo unspecified)	-1.4%	-1.2%	-3.6%[46.1 µM]	10.5%	31.6%[38.3 µM]	-0.8%
Cn1cccc1Cc1nnc(SCC(=O)Nc2nccs2)n1CCc1ccccc1	2.9%	1.1%	-19.1%	79.4µM*	6.1%	-1.0%
COc1ccc(-c2nnc3n2N=C(c2ccccc2OC)CS3)c(OC)c1	·	·	·	-11.1%	·	·
COCCCN=C1NN=C(c2cc(C)n(-c3ccccc3F)c2C)CS1	31.6µM*	5.1%	-15.1%	?	35.6%	0.9%
Cc1ccc(-c2c(C#N)c(N)nc3c2CCCCCC3)o1	?	1.1%	-5.4%[46.1 µM]	2.5%	-2.3%[38.3 µM]	4.0%
N#Cc1cccc(-c2cc(NCc3cccs3)ncn2)c1	5.2%	0.1%	·	-7.7%	21.1%	0.2%
CCCC(=O)Nc1nc(-c2ccc3c(c2)CCN3S(C)(=O)=O)cs1	1.3%	-11.2%	-16.8%[46.1 µM]	-13.7%	6.9%[38.3 µM]	-0.8%
C[C@@]12C=Cc3occc3C1CC[C@@]13C[C@@H](CCC12)[C@@](O)(CO)C3 (stereo partly specified)	·	14.6%	·	-27.7%	16.0%	?
COc1ccc(S(=O)(=O)N(C(C)=O)c2ccc3oc(=O)sc3c2)cc1	-18.9%	-29.4%	-13.2%[46.1 µM]	10µM*	0.3%[38.3 µM]	0.0%
SMILES	JMJD2E inh	KAT2A inh	NPSR antag	Sfp inh	IMPase Li inh	Epigenetic derep
CC1(C)O[C@@H]2O[C@H]([C@@H]3COC(C)(C)O3)[C@H](N)[C@H]2O1	·	·	·	·	-3.1%	·
Cc1ccc(C)c2nc3sc(C(=O)N4CCOCC4)c(N)c3cc12	-8.4%	-4.2%	1.9%	17.3%	0.3%	-0.1%
Cc1ccc(/C=N/c2sc(Cc3ccccc3)c(C)c2C(N)=O)o1	-5.3%	1.3%	-4.5%	-12.7%	0.5%	8.7%
NC(=O)NC(=O)CC1S/C(=N/N=C2\CSC(=O)N2)NC1=O (stereo unspecified)	54.2%	-3.3%	22.5%	11.2µM*	9.2%	-3.8%
FC(F)Oc1ccc(/C=N/n2c(Cc3ccc(Br)cc3)n[nH]c2=S)cc1	·	?	·	17.8µM*	·	·
Cc1cccc(N2CCN(C(=O)c3ccc4c(c3)NC(=O)C(CSCc3cccc(F)c3)N4)CC2)c1C (stereo unspecified)	·	28.2µM*	·	89.1µM*	·	·
Cn1c(=NC(=O)COc2ccccc2)sc2ccccc21	-10.0%	-7.3%	-33.0%	13.0%	12.6µM*	-1.3%
Cc1c2ccccc2c(CSC(=N)N)c2ccccc12	68.7%	·	·	44.7µM*	0.6%	0.2%
NC1=NC(=O)/C(=C/c2ccccc2OS(=O)(=O)c2ccccc2)S1	?	-4.2%	25.2%	-0.3%	-5.4%	-2.2%
CCCCc1nc2c(c3c1C[C@H](C)OC3)CN(C(=O)Cc1cccc(OC)c1)CC2	1.4%[11.4 µM]	·	·	-9.8%	6.6%	·
CN=c1scc(-c2ccco2)n1/N=C/c1ccc(O)c(O)c1	25.1µM*	-9.1%	-6.2%	50.1µM*	16.6%	0.0%
O=C1C2C3C=CC(CC3)C2C(=O)N1/N=C/c1ccc(O)c(O)c1 (stereo unspecified)	15.8µM*	-5.5%	15.5%	-28.7%	-0.1%	2.1%
C=CCOCC1CN2C(CCC(C)C2c2ccc(Br)cc2)C(=O)O1 (stereo unspecified)	·	·	·	2.8%	·	3.1%[10.1 µM]
Cc1ccc2c(c1)c1c3n2CCN(C(=O)c2cccc(C(F)(F)F)c2)C3CCC1 (stereo unspecified)	·	-14.1%	·	·	·	-1.1%
CCOc1ccc(C(=O)COC(C)=O)cc1	8.0%	-0.3%	-0.5%[46.1 µM]	21.6%	-3.0%[38.3 µM]	-1.1%
CSc1ccc(C(=S)N2CCN(CCO)CC2)cc1	-1.0%	-5.9%	-3.6%[46.1 µM]	8.91µM*	4.4%	-5.7%
CS(=O)(=O)Nc1cccc(C2=NN(S(=O)(=O)c3ccccc3)C(c3ccco3)C2)c1 (stereo unspecified)	-7.5%	-6.7%	-35.4%	56.2µM*	8.9%	0.9%
O=C(CSc1ccccn1)N/N=C/c1ccccc1[N+](=O)[O-]	1.2%	2.0%	-7.9%[46.1 µM]	1.8%	4.1%	1.1%
COc1cccc(C(=O)NC(=S)Nc2ccccc2N2CCCC2)c1	-4.9%	-17.2%	45.4%	25.1µM*	18.1%	0.0%
COc1ccc(OC)c(NC(=O)C2=C(C)C(=O)OC23CCCCCC3)c1	·	-9.3%	·	·	·	-1.2%
